Results filed as inconclusive are left out. Activity calls are given as the source filed them. Unless noted, calls come from the whole dose curve; as a rule, active = well fitted curve in the direction sought with a large enough effect in the repeat runs; inconclusive = weak or mixed curves; inactive = no such curve, though single readings can be large; an effect the other way counts as inactive or inconclusive.
What was measured:
[1] = qHTS assay to identify aromatase inhibitors - cell viability counter screen (AID 743084);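 note: cells stimulated with testosterone during compound exposure; nearly all actives have a fitted effect of over 55% in size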
[2] = target: Aryl hydrocarbon receptor (Homo sapiens) (UniProt P35869); experiment: qHTS assay to identify small molecule that activate the aryl hydrocarbon receptor (AhR) signaling pathway (AID 743085);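 note: HG2L7.5c1 human HepG2 liver cells with stably integrated DRE-driven firefly reporter; series mostly up to about 70 µM; nearly all actives have a fitted effect of over 15% in size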
Sequence of Aryl hydrocarbon receptor (Homo sapiens) (P35869 whole entry, looked up): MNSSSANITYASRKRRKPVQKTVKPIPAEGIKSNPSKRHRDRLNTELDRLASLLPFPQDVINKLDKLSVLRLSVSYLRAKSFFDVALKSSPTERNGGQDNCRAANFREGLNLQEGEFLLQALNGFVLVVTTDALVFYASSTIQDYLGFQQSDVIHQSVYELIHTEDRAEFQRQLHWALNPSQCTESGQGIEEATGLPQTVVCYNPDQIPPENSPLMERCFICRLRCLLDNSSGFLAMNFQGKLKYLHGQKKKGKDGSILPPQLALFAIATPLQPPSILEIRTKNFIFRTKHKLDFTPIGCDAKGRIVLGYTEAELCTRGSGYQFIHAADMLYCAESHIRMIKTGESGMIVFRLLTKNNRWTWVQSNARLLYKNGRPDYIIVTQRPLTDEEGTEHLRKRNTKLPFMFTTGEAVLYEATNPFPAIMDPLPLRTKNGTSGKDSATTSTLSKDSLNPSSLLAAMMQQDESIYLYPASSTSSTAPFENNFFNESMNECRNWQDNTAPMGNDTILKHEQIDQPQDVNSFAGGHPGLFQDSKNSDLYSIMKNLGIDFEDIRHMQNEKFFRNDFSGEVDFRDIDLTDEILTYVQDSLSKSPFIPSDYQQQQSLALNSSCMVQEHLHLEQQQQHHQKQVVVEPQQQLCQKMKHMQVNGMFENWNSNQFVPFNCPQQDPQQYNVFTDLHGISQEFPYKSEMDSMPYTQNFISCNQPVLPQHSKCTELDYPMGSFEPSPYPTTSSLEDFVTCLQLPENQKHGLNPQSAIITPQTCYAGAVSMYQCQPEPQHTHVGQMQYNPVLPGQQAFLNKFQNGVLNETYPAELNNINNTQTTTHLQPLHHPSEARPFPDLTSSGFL
Summary of the method: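 HepG2 cells stably carrying a 20-DRE firefly luciferase reporter (HG2L7.5c1) treated with compound for 24 hr at 37C. Luciferase read by ONE-Glo luminescence, with CellTiter-Fluor viability read first.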

[3] = target: Peroxisome proliferator-activated receptor gamma (Homo sapiens) (UniProt P37231); experiment: qHTS assay to identify small molecule agonists of the peroxisome proliferator-activated receptor gamma (PPARg) signaling pathway (AID 743094; active = well fitted activation curve with a large enough effect in the signal ratio in the repeat runs, not every such curve was filed as active; the % refers to the signal ratio)
Sequence of Peroxisome proliferator-activated receptor gamma (Homo sapiens) (P37231 whole entry, looked up): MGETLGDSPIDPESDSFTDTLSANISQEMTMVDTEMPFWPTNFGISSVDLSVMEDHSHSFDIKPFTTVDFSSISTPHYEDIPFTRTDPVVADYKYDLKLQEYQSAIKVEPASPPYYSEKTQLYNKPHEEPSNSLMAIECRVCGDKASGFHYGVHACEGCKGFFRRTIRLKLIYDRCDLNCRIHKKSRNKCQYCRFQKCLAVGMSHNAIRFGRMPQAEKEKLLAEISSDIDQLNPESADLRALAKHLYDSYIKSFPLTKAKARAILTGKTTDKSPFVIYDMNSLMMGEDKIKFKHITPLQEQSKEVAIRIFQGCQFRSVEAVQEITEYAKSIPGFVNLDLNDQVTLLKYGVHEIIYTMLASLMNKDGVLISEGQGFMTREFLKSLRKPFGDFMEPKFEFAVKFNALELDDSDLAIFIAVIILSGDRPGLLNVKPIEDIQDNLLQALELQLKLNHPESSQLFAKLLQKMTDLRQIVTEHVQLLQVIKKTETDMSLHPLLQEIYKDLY
Summary of the method: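 Quantitative HTS agonist mode: stable HEK293H line with UAS-beta-lactamase reporter under PPARg control, 17 h compound exposure at 37C, fluorescence after 1 h FRET substrate loading at room temperature.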

[4] = target: Peroxisome proliferator-activated receptor gamma (Homo sapiens) (UniProt P37231); experiment: qHTS assay to identify small molecule antagonists of the peroxisome proliferator-activated receptor gamma (PPARg) signaling pathway (AID 743191; calls by dose curve; note: series mostly up to about 63 µM; nearly all actives have a fitted effect of over 30% in size)
Summary of the method: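 GeneBLAzer PPARg UAS-bla HEK293H cells, 5 h post-plating, exposed to compounds 17 h at 37C. LiveBLAzer B/G FRET substrate added for 1 h at room temperature; beta-lactamase reporter read by fluorescence intensity.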

[5] = qHTS assay to identify small molecule antagonists of the peroxisome proliferator-activated receptor gamma (PPARg) signaling pathway - cell viability counter screen (AID 743194); note: nearly all actives have a fitted effect of over 55% in size
Summary of the method: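 Cytotoxicity counter screen in PPARg-bla HEK293H cells, same wells as reporter assay. Compounds plus 50 nM rosiglitazone (final) for 17 h at 37 C, then viability read by CellTiter-Glo luminescence.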

[6] = qHTS assay for small molecule agonists of the antioxidant response element (ARE) signaling pathway (AID 743202; active = well fitted activation curve with a large enough effect in the signal ratio in the repeat runs, not every such curve was filed as active; the % refers to the signal ratio)
Summary of the method: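 ARE-bla HepG2 cells (beta-lactamase reporter under the antioxidant response element), plated 5 hours, then exposed to compounds 16 hours at 37 C. LiveBLAzer B/G FRET substrate added for 2 hours at room temperature; fluorescence intensity read.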

[7] = qHTS assay for small molecule agonists of the antioxidant response element (ARE) signaling pathway - cell viability counter screen (AID 743203; calls by dose curve; note: nearly all actives have a fitted effect of over 55% in size)
Summary of the method: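 Seeded at 2,000 cells/well, ARE-bla HepG2 cells were incubated 5 hrs before compound addition. After 16 hrs of treatment at 37C with 5% CO2, CellTiter-Glo reagent was added and luminescence read 30 min later.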

[8] = qHTS assay for small molecule activators of the heat shock response signaling pathway - cell viability counter screen (AID 743209); note: nearly all actives have a fitted effect of over 50% in size
Summary of the method: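 First, HSE-bla HeLa cells were seeded at 1500 cells/well and kept overnight at 37 C. Next, compounds were pinned in and incubated 5 h. After the FRET substrate step, CellTiter-Glo was added and luminescence read 30 min later.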

[9] = qHTS assay for small molecule activators of the heat shock response signaling pathway (AID 743210; active = well fitted activation curve with a large enough effect in the signal ratio in the repeat runs, with a control signal flat, not every such curve was filed as active; the % refers to the signal ratio; note: series mostly up to about 63 µM)
Summary of the method: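 HSE-bla HeLa cells (beta-lactamase reporter under heat shock response elements), plated overnight, then exposed to compounds 5 h at 37 C; LiveBLAzer B/G FRET substrate added, 2.5 h at room temperature, fluorescence intensity read.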

[10] = qHTS assay to identify small molecule agonists of the peroxisome proliferator-activated receptor delta (PPARd) signaling pathway - cell viability counter screen (AID 743211); note: nearly all actives have a fitted effect of over 55% in size
Summary of the method: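 PPARd-bla HEK293H cells (3000/well) were pre-incubated 5 h at 37 C, then exposed to compound for 17 h at 37 C. After 2 h with LiveBLAzer substrate, CellTiter-Glo was added to the same wells; luminescence read after 30 min at room temperature.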

[11] = target: Peroxisome proliferator-activated receptor delta (Homo sapiens) (UniProt Q03181); experiment: qHTS assay to identify small molecule agonists of the peroxisome proliferator-activated receptor delta (PPARd) signaling pathway (AID 743212; calls by dose curve)
Sequence of Peroxisome proliferator-activated receptor delta (Homo sapiens) (Q03181 whole entry, looked up): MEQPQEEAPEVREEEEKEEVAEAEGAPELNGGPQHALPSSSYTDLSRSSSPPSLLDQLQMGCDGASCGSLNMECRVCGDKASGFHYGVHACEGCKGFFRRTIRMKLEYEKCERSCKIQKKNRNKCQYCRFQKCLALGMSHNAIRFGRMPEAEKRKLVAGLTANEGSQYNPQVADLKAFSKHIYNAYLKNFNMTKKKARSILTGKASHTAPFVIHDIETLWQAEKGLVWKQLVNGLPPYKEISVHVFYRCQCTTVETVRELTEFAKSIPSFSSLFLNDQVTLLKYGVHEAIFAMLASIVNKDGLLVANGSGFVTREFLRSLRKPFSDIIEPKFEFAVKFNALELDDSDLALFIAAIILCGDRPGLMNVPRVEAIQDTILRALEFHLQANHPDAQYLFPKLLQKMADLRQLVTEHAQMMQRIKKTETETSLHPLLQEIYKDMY
Summary of the method: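 GeneBLAzer UAS-bla HEK293H cells carrying a PPARδ construct were exposed to compounds at 37 °C. Beta-lactamase activity was read by FRET fluorescence after 2 h at room temperature with LiveBLAzer B/G substrate.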

[12] = target: Peroxisome proliferator-activated receptor delta (Homo sapiens) (UniProt Q03181); experiment: qHTS assay to identify small molecule antagonists of the peroxisome proliferator-activated receptor delta (PPARd) signaling pathway (AID 743215; active = well fitted inhibition curve with a large enough effect in the signal ratio in the repeat runs, not every such curve was filed as active; the % refers to the signal ratio;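 note: cells stimulated with agonist L165041 at 300 nM final during compound exposure; series mostly up to about 62 µM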)
Summary of the method: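 Inhibition of L165041-driven (300 nM final) PPARd signaling is scored in HEK293H UAS-bla cells. Exposure lasts 17 h at 37 C; beta-lactamase activity is then read by FRET substrate fluorescence after 2 h at room temperature.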

[13] = qHTS assay to identify small molecule agonists of the farnesoid-X-receptor (FXR) signaling pathway - cell viability counter screen (AID 743218); note: nearly all actives have a fitted effect of over 45% in size
Summary of the method: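 Cytotoxicity counter-screen run in parallel, same wells: FXR-UAS-bla HEK 293T cells dosed 16 h at 37 C, viability read by CellTiter-Glo luminescence after 30 min at room temperature.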

[14] = qHTS assay to identify small molecule antagonists of the farnesoid-X-receptor (FXR) signaling pathway - cell viability counter screen (AID 743221; active = well fitted cell-killing curve with a large enough effect in the repeat runs, not every such curve was filed as active; note: nearly all actives have a fitted effect of over 50% in size)
Summary of the method: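 GeneBLAzer FXR-UAS-bla HEK 293T cells, compound plus chenodeoxycholic acid (50 uM final), 16 h at 37 C. CellTiter-Glo added to the same wells after the beta-lactamase read; luminescence read after 30 min at room temperature as viability.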

[15] = target: Vitamin D3 receptor (Homo sapiens) (UniProt P11473); experiment: qHTS assay to identify small molecule agonists of the vitamin D receptor (VDR) signaling pathway (AID 743222; calls by dose curve)
Sequence of Vitamin D3 receptor (Homo sapiens) (P11473 whole entry, looked up): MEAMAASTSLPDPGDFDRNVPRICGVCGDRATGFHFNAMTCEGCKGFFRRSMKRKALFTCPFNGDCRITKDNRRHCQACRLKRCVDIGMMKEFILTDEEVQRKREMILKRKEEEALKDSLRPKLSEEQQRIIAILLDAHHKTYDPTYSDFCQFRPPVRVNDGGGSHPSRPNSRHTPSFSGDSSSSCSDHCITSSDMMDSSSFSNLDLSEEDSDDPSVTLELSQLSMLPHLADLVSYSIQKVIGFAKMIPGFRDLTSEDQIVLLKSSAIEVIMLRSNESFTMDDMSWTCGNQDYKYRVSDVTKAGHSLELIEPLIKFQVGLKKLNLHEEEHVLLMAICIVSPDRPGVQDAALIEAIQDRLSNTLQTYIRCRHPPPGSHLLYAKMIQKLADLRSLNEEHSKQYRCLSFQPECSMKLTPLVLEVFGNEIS
Summary of the method: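 Quantitative HTS agonist-mode screen: compounds in DMSO were pin-transferred onto VDR-bla cells and incubated 16 h at 37C, 5% CO2. Reporter activity was detected with LiveBLAzer B/G FRET substrate after 2 h at room temperature.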

[16] = target: Vitamin D3 receptor (Homo sapiens) (UniProt P11473); experiment: qHTS assay to identify small molecule antagonists of the vitamin D receptor (VDR) signaling pathway (AID 743223; active = well fitted inhibition curve with a large enough effect in the signal ratio in the repeat runs, not every such curve was filed as active; the % refers to the signal ratio)
Summary of the method: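 VDR-bla cells were treated with compound plus 3 nM final 1alpha,25-dihydroxyvitamin D3 for 16 h at 37C. Beta-lactamase reporter read by B/G FRET substrate fluorescence after 2 h at room temperature. qHTS format.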

[17] = qHTS assay to identify small molecule that activate the aryl hydrocarbon receptor (AhR) signaling pathway - cell viability counter screen (AID 743086);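 note: HepG2 liver cells carrying the AhR DRE luciferase reporter; series mostly up to about 70 µM; nearly all actives have a fitted effect of over 45% in size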
Summary of the method: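 HepG2-AhR-luc (HG2L7.5c1) cells, 4000/well, treated 24 h at 37 C with compound; viability measured as CellTiter-Fluor fluorescence after 30 min in the same wells as the luciferase read.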

[18] = qHTS assay to identify small molecule antagonists of the peroxisome proliferator-activated receptor delta (PPARd) signaling pathway - cell viability counter screen (AID 743213); note: nearly all actives have a fitted effect of over 50% in size
Summary of the method: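 PPARd-bla HEK293H cells were treated with compounds plus agonist L165041 (300 nM final) for 17 h at 37 C. Viability was then read in the same wells by CellTiter-Glo luminescence after 30 min at room temperature.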

[19] = target: Bile acid receptor (Homo sapiens) (UniProt Q96RI1); experiment: qHTS assay to identify small molecule antagonists of the farnesoid-X-receptor (FXR) signaling pathway (AID 743217; active = well fitted inhibition curve with a large enough effect in the signal ratio in the repeat runs, not every such curve was filed as active; the % refers to the signal ratio)
Sequence of Bile acid receptor (Homo sapiens) (Q96RI1 whole entry, looked up): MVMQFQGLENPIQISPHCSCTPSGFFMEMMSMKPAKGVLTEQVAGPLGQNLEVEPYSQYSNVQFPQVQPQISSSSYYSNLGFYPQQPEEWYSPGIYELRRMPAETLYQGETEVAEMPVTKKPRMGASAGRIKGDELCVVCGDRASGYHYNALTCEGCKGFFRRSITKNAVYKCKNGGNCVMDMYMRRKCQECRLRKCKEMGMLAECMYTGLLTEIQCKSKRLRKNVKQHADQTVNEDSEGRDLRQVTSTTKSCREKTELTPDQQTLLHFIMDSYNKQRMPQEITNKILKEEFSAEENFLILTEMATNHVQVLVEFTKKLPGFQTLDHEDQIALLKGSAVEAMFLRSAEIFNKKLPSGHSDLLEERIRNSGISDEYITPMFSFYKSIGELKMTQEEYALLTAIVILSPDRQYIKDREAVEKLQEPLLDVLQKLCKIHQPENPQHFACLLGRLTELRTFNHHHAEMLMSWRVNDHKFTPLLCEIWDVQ
Summary of the method: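 Antagonist mode against 50 uM (final) chenodeoxycholic acid stimulation in FXR-bla HEK 293T cells, 16 h at 37 °C. Inhibition detected as reduced beta-lactamase activity via LiveBLAzer B/G FRET fluorescence after 2 h at room temperature.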

[20] = target: Bile acid receptor (Homo sapiens) (UniProt Q96RI1); experiment: qHTS assay to identify small molecule agonists of the farnesoid-X-receptor (FXR) signaling pathway (AID 743220; active = well fitted activation curve with a large enough effect in the signal ratio in the repeat runs, not every such curve was filed as active; the % refers to the signal ratio)
Summary of the method: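 Beta-lactamase reporter under UAS control in GeneBLAzer FXR HEK 293T cells (5000/well) measured with LiveBLAzer FRET substrate after 2 h at room temperature. Compound exposure lasted 16 h at 37C.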

Measured: Potency

C=CCCC(=O)O
not listed: [16] | [17] | [18] | [19] | [20]
inactive: all other assays above

CCCCOC(=O)CCC(C)=O
not listed: [4] | [9] | [12] | [17] | [18] | [19] | [20]
inactive: all other assays above

Cc1c(N)c(=O)n(-c2ccccc2)n1C
inactive: [1] | [2] | [17] | [5] | [8] | [9] | [10] | [18] | [13] | [14] | [15]

CCC(=O)OCc1ccccc1
not listed: [8] | [17] | [18] | [19] | [20]
inactive: all other assays above

CCC(C)(CN(C)C)OC(=O)c1ccccc1 (stereo not given)
inactive: [1] | [2] | [17] | [6] | [8] | [9] | [10] | [14] | [15]

C=COCC1CCC(COC=C)CC1 (stereo not given)
not listed: [3] | [4] | [9] | [11] | [12] | [19] | [20]
inactive: all other assays above

CC(C)[C@H]1CC[C@@H](C)CC1=O
inactive: [1] | [2] | [17] | [5] | [6] | [8] | [9] | [10] | [18] | [13] | [14]

CCNS(=O)(=O)c1ccc(C)cc1
inactive: [1] | [2] | [3] | [4] | [9] | [10] | [11] | [18] | [12] | [13] | [14]

Cc1cccc(C)c1NC(=O)CC12CCCN1CCC2
not listed: [3] | [4] | [6] | [14] | [15] | [16]
inactive: all other assays above

N[C@H](C(=O)O)[C@@H](O)c1ccc(O)c(O)c1
not listed: [6] | [12] | [17] | [19]
inactive: all other assays above

CCC(C)(CCCC(C)C)OC(C)=O (stereo not given)
not listed: [9] | [14] | [17]
inactive: all other assays above

CCOC(=O)C1=NOC(c2ccccc2)(c2ccccc2)C1
not listed: [8] | [12] | [13] | [17] | [19]
inactive: all other assays above

CC(C)c1ccc2ncccc2c1
not listed: [3] | [4] | [8] | [10] | [15] | [16]
inactive: all other assays above

CCCCCCCCCC[N+](C)(C)[O-]
not listed: [3] | [4] | [6] | [7] | [16] | [19] | [20]
inactive: all other assays above

O=C(O)CNC(=O)c1ccccc1
inactive: [1] | [2] | [17] | [5] | [6] | [7] | [8] | [9] | [11] | [18] | [13]

NO
not listed: [3] | [4] | [7] | [11] | [12] | [19] | [20]
inactive: all other assays above

O=C(CO)[C@@H](O)[C@H](O)[C@@H](O)CO
not listed: [8] | [11] | [12] | [15] | [16] | [17] | [19] | [20]
inactive: all other assays above

CCN[C@H]1C[C@H](C)S(=O)(=O)c2sc(S(N)(=O)=O)cc21
not listed: [5] | [11] | [12] | [14] | [17] | [19]
inactive: all other assays above

CC1(C)[C@@H]2CC[C@@]1(C)[C@H](O)C2
not listed: [3] | [4] | [8] | [15] | [16] | [19] | [20]
inactive: all other assays above

CCCC(C)C(=O)OCC (stereo not given)
not listed: [5] | [8] | [9] | [12] | [17] | [19] | [20]
inactive: all other assays above

CC(CC=O)CC(C)(C)C (stereo not given)
not listed: [6] | [17] | [19]
inactive: all other assays above

Source: PubChem BioAssay (Tox21)
